As usually defined, the AC50 is the midpoint of the concentration-response curve, whichever way the signal moves.

Calls of active or inactive are those of the source. How the source made its calls: active means hit-call score of the fitted dose curve at least 0.9, where 1 is the maximum; inactive means score below 0.9.

What all share (details): mRNA level, 48 h; actives raise or lower the signal
Read-out in assay [1]: Bcl-2 (BAD) gene, BAD (gene 572)
Description: LTEA_HepaRG_BAD: Life Technologies and Expression Analysis (LTEA) Assay for Bcl-2 (BAD) gene using HepaRG (AID 2283469). Summed up: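 Activity values reflect up- or down-regulation of BAD mRNA in human HepaRG hepatic cells treated 48 h in serum-free medium, with eight-point half-log dosing capped at 100 uM and 0.5% DMSO vehicle.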

Read-out in assay [2]: Bcl-2 (BAX) gene, BAX (gene 581)
Description: LTEA_HepaRG_BAX: Life Technologies and Expression Analysis (LTEA) Assay for Bcl-2 (BAX) gene using HepaRG (AID 2283470). Summed up: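 Cells were thawed, plated for 48 h, moved to serum-free induction medium and dosed for 48 h (highest concentration 100 uM, half-log steps, 0.5% DMSO). Total RNA was then analysed for BAX expression by qRT-PCR.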

Read-out in assay [3]: adenosine kinase (ADK) gene, ADK (gene 132)
Description: LTEA_HepaRG_ADK: Life Technologies and Expression Analysis (LTEA) Assay for adenosine kinase (ADK) gene using HepaRG (AID 2283471). A digest of the protocol:
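ADK expression quantified by qRT-PCR, normalised to three housekeeping genes, after 48 h exposure of HepaRG cells to eight concentrations (top 100 uM, half-log steps, duplicate, 0.5% DMSO). Up- or down-regulation fitted relative to vehicle.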

Read-out in assay [4]: Alpha-fetoprotein (AFP) gene, AFP (gene 174)
Description: LTEA_HepaRG_AFP: Life Technologies and Expression Analysis (LTEA) Assay for Alpha-fetoprotein (AFP) gene using HepaRG (AID 2283472). Summed up: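 Chemicals were tested on differentiated HepaRG cells for 48 hours at eight concentrations up to 100 uM, with 0.5% DMSO as vehicle. AFP expression was then quantified by qRT-PCR and analyzed for gain or loss relative to DMSO.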

Read-out in assay [5]: Apolipoprotein A-V (APOA5) gene, APOA5 (gene 116519)
Description: LTEA_HepaRG_APOA5: Life Technologies and Expression Analysis (LTEA) Assay for Apolipoprotein A-V (APOA5) gene using HepaRG (AID 2283474). A digest of the protocol: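 HepaRG, 48 h chemical exposure in serum-free induction medium, 8-pt half-log series (top 100 uM), 0.5% DMSO vehicle, duplicates. Readout: APOA5 mRNA by qRT-PCR, housekeeping-normalized; bidirectional fit vs DMSO baseline.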

Read-out in assay [6]: Apoptosis regulator Bcl-2 (Homo sapiens) (UniProt P10415)
Description: LTEA_HepaRG_BCL2: Life Technologies and Expression Analysis (LTEA) Assay for Bcl-2 gene using HepaRG (AID 2283475). A digest of the protocol:
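Plated human HepaRG cells are exposed to test chemicals for 48 h across eight concentrations from 100 uM downward in half-log steps (0.5% DMSO). BCL2 expression is then measured by qRT-PCR with housekeeping normalisation and fitted bidirectionally against vehicle.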

Read-out in assay [7]: Bcl-2 (BID) gene, BID (gene 637)
Description: LTEA_HepaRG_BID: Life Technologies and Expression Analysis (LTEA) Assay for Bcl-2 (BID) gene using HepaRG (AID 2283476). Summed up: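 Cells are plated, cultured 48 h, switched to serum-free induction medium, then dosed 48 h (100 uM top, half-log steps, 0.5% DMSO). RNA is isolated and BID expression read by qRT-PCR.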

Read-out in a further assay: Caspase-3 (Homo sapiens) (UniProt P42574)
Description: LTEA_HepaRG_CASP3: Life Technologies and Expression Analysis (LTEA) Assay for cysteine-aspartic acid protease (CASP3) using HepaRG (AID 2283477). Summed up:
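HepaRG, 48 h exposure, 8 conc. (top 100 uM, half-log steps, duplicate), 0.5% DMSO vehicle; qRT-PCR of CASP3 transcript, housekeeping-normalised (ACTB/GAPDH/POLR2A); bidirectional curve fit vs DMSO baseline.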

Read-out in assay [8]: Cytochrome P450 (CYP24A1), CYP24A1 (gene 1591)
Description: LTEA_HepaRG_CYP24A1: Life Technologies and Expression Analysis (LTEA) Assay for Cytochrome P450 (CYP24A1) using HepaRG (AID 2283478). Summed up:
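qRT-PCR read-out: CYP24A1 transcript levels normalized to three housekeeping genes, bidirectional curve fits against 0.5% DMSO baseline. Human HepaRG cells treated 48 h with chemicals at eight concentrations from 100 uM in half-log steps.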

Read-out in assay [9]: Cytochrome P450 (CYP1A2), CYP1A2 (gene 1544)
Description: LTEA_HepaRG_CYP1A2: Life Technologies and Expression Analysis (LTEA) Assay for Cytochrome P450 (CYP1A2) using HepaRG (AID 2283479). A digest of the protocol:
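HepaRG, 48 h exposure, top 100 uM, half-log 8-pt, 0.5% DMSO vehicle, duplicates. Readout: TaqMan qRT-PCR of CYP1A2 mRNA, housekeeping-normalized (ACTB/GAPDH/POLR2A). Gain/loss fit relative to DMSO baseline.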

Read-out in assay [10]: cysteine-aspartic acid protease (CASP8), CASP8 (gene 841)
Description: LTEA_HepaRG_CASP8: Life Technologies and Expression Analysis (LTEA) Assay for cysteine-aspartic acid protease (CASP8) using HepaRG (AID 2283480). A digest of the protocol: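 Concentration-response in duplicate up to 100 uM (half-log steps, 0.5% DMSO) on differentiated HepaRG cultures for 48 h. Expression change of CASP8 mRNA is determined by TaqMan qRT-PCR with housekeeping-gene normalization.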

Read-out in the next assay: CYP2C8 (gene 1558)
Description: LTEA_HepaRG_CYP2C8: Life Technologies and Expression Analysis (LTEA) Assay for CYP2C8 using HepaRG (AID 2283483). Summed up: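 This is a transcriptional endpoint in HepaRG cultures: 48 h exposure, highest concentration 100 uM. CYP2C8 mRNA is quantified by TaqMan qRT-PCR.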

Read-out in another assay: CYP2C9 (gene 1559)
Description: LTEA_HepaRG_CYP2C9: Life Technologies and Expression Analysis (LTEA) Assay for CYP2C9 using HepaRG (AID 2283484). A digest of the protocol:
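Eight-point concentration-response (highest 100 uM, half-log dilutions) in HepaRG cells for 48 h; CYP2C9 expression by qRT-PCR normalized to ACTB, GAPDH, POLR2A. Bidirectional fit, DMSO baseline.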

Read-out in the next assay: CYP2E1 (gene 1571)
Description: LTEA_HepaRG_CYP2E1: Life Technologies and Expression Analysis (LTEA) Assay for CYP2E1 using HepaRG (AID 2283485). Summed up:
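Readout is qRT-PCR of CYP2E1 mRNA, normalized to three housekeeping genes and fitted bidirectionally against 0.5% DMSO. HepaRG cells were dosed 48 h at eight concentrations, highest 100 uM with half-log dilutions.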

Read-out in the next assay: CYP4A11 (gene 1579)
Description: LTEA_HepaRG_CYP4A11: Life Technologies and Expression Analysis (LTEA) Assay for CYP4A11 using HepaRG (AID 2283486). Summed up:
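CYP4A11 transcript levels were quantified by TaqMan qRT-PCR after HepaRG human liver cells were treated for 48 hours with test chemicals (top 100 uM, half-log dilutions, 0.5% DMSO). Gain or loss of signal was fitted relative to DMSO.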

Read-out in assay [11]: Cytochrome P450 3A4 (Homo sapiens) (UniProt P08684)
Description: LTEA_HepaRG_CYP3A4: Life Technologies and Expression Analysis (LTEA) Assay for CYP3A4 using HepaRG (AID 2283487). A digest of the protocol:
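Differentiated HepaRG cells, plated 48 h, then dosed 48 h in serum-free induction medium with 0.5% DMSO, 8 half-log concentrations up to 100 uM, duplicate. CYP3A4 mRNA by qRT-PCR, normalized to ACTB/GAPDH/POLR2A; bidirectional fit versus DMSO.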

Read-out in assay [12]: DNA damage-inducible transcript 3 (DDIT3), DDIT3 (gene 1649)
Description: LTEA_HepaRG_DDIT3: Life Technologies and Expression Analysis (LTEA) Assay for DNA damage-inducible transcript 3 (DDIT3) using HepaRG (AID 2283488). Summed up: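 Cells are human HepaRG liver cells treated for 48 h with eight half-log concentrations up to 100 uM in 0.5% DMSO. Transcript levels come from qRT-PCR normalized to three housekeeping genes, with activity fitted in both directions relative to vehicle.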

Read-out in assay [13]: Cytochrome P450 (CYP2B6), CYP2B6 (gene 1555)
Description: LTEA_HepaRG_CYP2B6: Life Technologies and Expression Analysis (LTEA) Assay for Cytochrome P450 (CYP2B6) using HepaRG (AID 2283481). Summed up:
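Read-out is CYP2B6 mRNA by TaqMan qRT-PCR, normalized to three housekeeping genes and fitted bidirectionally against 0.5% DMSO baseline. Human HepaRG cells received test chemicals for 48 h, top concentration 100 uM, half-log dilutions.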

Read-out in assay [14]: Cytochrome P450 2C19 (Homo sapiens) (UniProt P33261)
Description: LTEA_HepaRG_CYP2C19: Life Technologies and Expression Analysis (LTEA) Assay for CYP2C19 using HepaRG (AID 2283482). Summed up:
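HepaRG, 48 h chemical exposure, 8-pt half-log series from 100 uM in 0.5% DMSO, duplicates. Readout: CYP2C19 mRNA by TaqMan qRT-PCR, housekeeping-normalized. Bidirectional fit vs DMSO baseline; phenobarbital 1mM as induction control.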

Sequence of Caspase-3 (Homo sapiens) (P42574 whole entry, looked up): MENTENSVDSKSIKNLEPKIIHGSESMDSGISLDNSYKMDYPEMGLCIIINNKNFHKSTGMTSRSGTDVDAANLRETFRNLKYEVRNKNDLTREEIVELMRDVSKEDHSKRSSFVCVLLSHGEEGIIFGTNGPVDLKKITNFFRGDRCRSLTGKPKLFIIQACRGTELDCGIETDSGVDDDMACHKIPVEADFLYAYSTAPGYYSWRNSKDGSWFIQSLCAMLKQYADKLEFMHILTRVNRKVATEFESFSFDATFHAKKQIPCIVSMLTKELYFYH
Sequence of Apoptosis regulator Bcl-2 (Homo sapiens) (P10415 whole entry, looked up): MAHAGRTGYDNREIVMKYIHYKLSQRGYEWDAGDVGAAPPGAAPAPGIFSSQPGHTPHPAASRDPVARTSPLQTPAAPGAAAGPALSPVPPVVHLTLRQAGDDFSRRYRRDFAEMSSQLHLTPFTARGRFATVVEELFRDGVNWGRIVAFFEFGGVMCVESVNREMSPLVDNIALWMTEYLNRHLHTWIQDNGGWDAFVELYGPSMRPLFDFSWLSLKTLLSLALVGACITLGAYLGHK
Sequence of Cytochrome P450 3A4 (Homo sapiens) (P08684 whole entry, looked up): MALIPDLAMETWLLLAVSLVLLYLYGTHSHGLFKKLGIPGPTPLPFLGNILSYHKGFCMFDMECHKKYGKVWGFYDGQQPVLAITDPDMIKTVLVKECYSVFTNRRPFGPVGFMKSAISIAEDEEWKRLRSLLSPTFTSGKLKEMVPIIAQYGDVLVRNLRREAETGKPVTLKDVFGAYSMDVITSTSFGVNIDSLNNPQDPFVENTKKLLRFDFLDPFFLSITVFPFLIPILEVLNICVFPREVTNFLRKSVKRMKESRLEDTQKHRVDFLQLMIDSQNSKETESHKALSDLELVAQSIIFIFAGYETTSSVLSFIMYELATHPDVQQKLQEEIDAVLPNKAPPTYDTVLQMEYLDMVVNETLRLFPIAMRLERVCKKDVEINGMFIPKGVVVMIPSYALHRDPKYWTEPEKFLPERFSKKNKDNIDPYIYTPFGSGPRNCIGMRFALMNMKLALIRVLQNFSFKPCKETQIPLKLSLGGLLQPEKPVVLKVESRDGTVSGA
Sequence of Cytochrome P450 2C19 (Homo sapiens) (P33261 whole entry, looked up): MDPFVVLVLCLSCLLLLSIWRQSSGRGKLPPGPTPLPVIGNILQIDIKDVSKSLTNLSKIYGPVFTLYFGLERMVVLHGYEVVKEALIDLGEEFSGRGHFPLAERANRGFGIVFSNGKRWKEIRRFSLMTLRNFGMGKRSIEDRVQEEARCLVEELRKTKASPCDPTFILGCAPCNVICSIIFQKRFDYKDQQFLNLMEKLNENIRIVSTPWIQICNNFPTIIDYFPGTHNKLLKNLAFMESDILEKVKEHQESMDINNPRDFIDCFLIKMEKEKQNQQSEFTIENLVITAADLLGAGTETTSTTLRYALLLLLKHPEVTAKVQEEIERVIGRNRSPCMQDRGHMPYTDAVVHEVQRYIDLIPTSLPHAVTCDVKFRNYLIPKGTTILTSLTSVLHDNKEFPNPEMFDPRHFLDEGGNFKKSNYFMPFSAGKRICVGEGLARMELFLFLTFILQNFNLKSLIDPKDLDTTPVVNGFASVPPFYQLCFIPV

As to `Nc1ccc(S(=O)(=O)c2ccc(N)cc2)cc1`, the molecule was called inactive in assay [1], in assay [2], in assay [3], in assay [4], in assay [5] and in assay [6]. Besides, the call (in [7]; with Caspase-3 (Homo sapiens); in assay [9]; in [10]; with CYP2C8 (gene 1558); with CYP2C9 (gene 1559)) was inactive. Also, the outcome (with CYP4A11 (gene 1579); in [11]; in assay [12]) was inactive. Further, the half-maximal activity concentration (AC50) was 12.7 µM (active) in assay [8] and 5.9 µM (active) in the assay with CYP2E1 (gene 1571).

Regarding `C=CCc1ccc(O)c(OC)c1`, the molecule was classed as inactive in [1], in [2], in assay [3], in [4], in [5] and in [6]. Further, the call (in [7]; with Caspase-3 (Homo sapiens); in assay [8]; in [9]; in [13]; in [14]) was inactive. In addition, the result (with CYP2C8 (gene 1558); with CYP2C9 (gene 1559); with CYP2E1 (gene 1571); with CYP4A11 (gene 1579); in assay [11]; in assay [12]) was inactive.

On to `COc1cc(S(=O)(=O)O)c(C)cc1N=Nc1c(O)ccc2cc(S(=O)(=O)O)ccc12`, for which the call in [1], in assay [2], in [3], in [4], in assay [6] and in assay [7] was inactive. For the same molecule, the molecule was classed as inactive (with Caspase-3 (Homo sapiens); in [8]; in assay [9]; in assay [13]; in [14]; with CYP2C8 (gene 1558)). Also, the molecule was called inactive (with CYP2E1 (gene 1571); with CYP4A11 (gene 1579); in assay [11]; in assay [12]).

As for `CN[C@H]1CC[C@@H](c2ccc(Cl)c(Cl)c2)c2ccc(S(N)(=O)=O)cc21`, the molecule was called inactive (in assay [1]; in assay [3]; in assay [5]; in assay [6]; in assay [7]; with Caspase-3 (Homo sapiens)). Moreover, the result (in assay [8]; in assay [9]; in assay [10]; in assay [14]; with CYP2C8 (gene 1558)) was inactive. Moreover, the half-maximal activity concentration (AC50) is 82.6 µM (active) in assay [2]; 23.8 µM (active) in assay [4]; 34.1 µM (active) with CYP2C9 (gene 1559); 13 µM (active) with CYP2E1 (gene 1571); 21.4 µM (active) with CYP4A11 (gene 1579); 89.2 µM (active) in [11]. Besides, in assay [12], the AC50 is 63 µM (active).

On to `CCCCc1ccc2c(n1)[C@@H](c1ccc(OC)cc1C[C@H](C)C(=O)O)[C@H](C(=O)O)[C@H]2c1ccc2c(c1)OCO2`, for which the result in [1], in [2], in assay [3], in assay [4], in assay [5] and in assay [6] was inactive. Also, the molecule was called inactive (in [7]; in the assay with Caspase-3 (Homo sapiens); in assay [8]; in [9]; in [10]; in assay [14]). The result (with CYP2C8 (gene 1558); with CYP2C9 (gene 1559); with CYP2E1 (gene 1571); in the assay with CYP4A11 (gene 1579); in assay [11]; in assay [12]) was inactive.

For the molecule `NS(=O)(=O)c1cc2c(cc1Cl)NCNS2(=O)=O`, the outcome in assay [1], in assay [2], in [3], in [4], in assay [5] and in [6] was inactive. The outcome (in assay [7]; in the assay with Caspase-3 (Homo sapiens); in assay [8]; in assay [13]; in assay [14]; in the assay with CYP2C8 (gene 1558)) was inactive. The result (with CYP2E1 (gene 1571); in the assay with CYP4A11 (gene 1579); in [11]; in assay [12]) was inactive.

Consider `COc1ccc(C)cc1N`, for which the outcome in assay [1], in assay [2], in assay [3], in assay [4], in [5] and in [6] was inactive. Further, the outcome (in assay [7]; with Caspase-3 (Homo sapiens); in [8]; in assay [9]; in assay [10]; in assay [14]) was inactive. Besides, the molecule was called inactive (in the assay with CYP2C8 (gene 1558); in the assay with CYP2E1 (gene 1571); with CYP4A11 (gene 1579); in [11]; in [12]). Also, the AC50 in assay [13] was 25.6 µM (active).

`Cc1ccc(N(C)C)cc1`: the result in [1], in assay [2], in [3], in assay [4], in [5] and in [6] was inactive. Besides, the result (in assay [7]; in the assay with Caspase-3 (Homo sapiens); in assay [8]; in assay [10]; in assay [14]; with CYP2C8 (gene 1558)) was inactive. Further, the call (in the assay with CYP2E1 (gene 1571); with CYP4A11 (gene 1579); in assay [11]; in assay [12]) was inactive. Also, the AC50 in assay [9] is 23.9 µM (active).
